Sampled rows, rich in hits. Any-hit rate of the full collection: about 3.8%.
Mdm2-MdmX inh = human Mdm2/MdmX binding inhibition; SaOS-2 split-luciferase Mdm2/MdmX complementation, luminescence; O15151+Q00987; actives 3% (n = 330,000); inhibition, % at 8 µM;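 active = inhibition of at least 50% at 8 µM in the primary screen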
Target sequence (O15151 whole entry, looked up): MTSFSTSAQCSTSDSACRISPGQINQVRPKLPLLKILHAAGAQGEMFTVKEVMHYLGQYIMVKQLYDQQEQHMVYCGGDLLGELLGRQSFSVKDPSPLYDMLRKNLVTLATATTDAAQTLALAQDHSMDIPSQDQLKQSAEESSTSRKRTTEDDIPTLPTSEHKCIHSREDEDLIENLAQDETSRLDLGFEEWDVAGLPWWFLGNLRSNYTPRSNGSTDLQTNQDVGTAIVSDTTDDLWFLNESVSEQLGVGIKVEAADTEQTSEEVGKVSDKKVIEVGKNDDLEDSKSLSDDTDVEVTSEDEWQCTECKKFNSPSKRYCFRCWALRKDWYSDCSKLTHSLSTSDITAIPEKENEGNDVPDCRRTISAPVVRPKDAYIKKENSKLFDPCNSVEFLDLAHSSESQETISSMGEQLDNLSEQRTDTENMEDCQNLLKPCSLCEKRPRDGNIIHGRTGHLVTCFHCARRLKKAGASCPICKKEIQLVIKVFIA
Target sequence (Q00987 whole entry, looked up): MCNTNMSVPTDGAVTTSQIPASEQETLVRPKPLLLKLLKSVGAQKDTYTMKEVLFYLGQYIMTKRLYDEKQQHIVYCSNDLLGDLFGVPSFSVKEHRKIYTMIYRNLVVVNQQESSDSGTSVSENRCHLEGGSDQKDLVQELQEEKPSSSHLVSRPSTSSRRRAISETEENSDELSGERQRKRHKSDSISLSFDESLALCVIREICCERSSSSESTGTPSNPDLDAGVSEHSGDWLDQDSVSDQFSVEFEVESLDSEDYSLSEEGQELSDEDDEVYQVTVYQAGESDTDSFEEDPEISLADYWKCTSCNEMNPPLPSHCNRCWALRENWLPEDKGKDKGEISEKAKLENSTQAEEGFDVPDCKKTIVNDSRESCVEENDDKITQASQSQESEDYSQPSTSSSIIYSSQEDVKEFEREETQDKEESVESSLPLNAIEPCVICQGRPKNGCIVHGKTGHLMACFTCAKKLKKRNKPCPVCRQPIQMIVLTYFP
Shn3 3UTR inh = Schnurri-3 reporter inhibition in Clone20 osteoblasts; Clone20 osteoblast Shn3 3'UTR firefly luciferase, 24 h; actives 0.52% (n = 360,000); inhibition, % at 12.5 µM; AID 588674;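 active = mean inhibition of at least 75% with every replicate also reaching 75%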;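 note: 0% = median of neutral control wells and 100% = pilot-screen positive control compound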
Jurkat NFkB inh = lowers PMA/ionomycin-induced NF-kB signal in Jurkat cells; PMA/ionomycin-induced NF-kB luciferase reporter, luminescence; actives 0.53% (n = 330,000); inhibition, % at 4 µM; in the data active = inhibition above about 50%
697 NFkB inh = lowers PMA/ionomycin-induced NF-kB signal in 697 B cells. 697 B-cell NF-kB luciferase reporter, 16 h. inhibition, % at 4 µM. actives 0.33% (n = 330,000). AID 435022; in the data active = inhibition above about 35%
Gli-Sufu block = Gli-Sufu pathway antagonism; Sufu-KO-LIGHT fibroblasts, Gli luciferase reporter luminescence; inhibition, % at 5 µM; actives 0.74% (n = 340,000); AID 588413;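 active = inhibition above about 55%, limit read from the data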;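 note: 0% = DMSO-treated cells and 100% = wells with medium but no cells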
Mdm2-MdmX conf = human Mdm2/MdmX binding inhibition, confirmed | luminescent assay | shares compounds with Mdm2-MdmX inh | inhibition, % at 8 µM | AID 489028 | actives 55% (n = 10,000); in the data active = inhibition above about 40%
Full FLuc ctr = inhibits full-length luciferase, flagging false Mdm2/MdmX hits; shares compounds with Mdm2-MdmX inh; SaOS-2 full-length luciferase counterscreen, luminescence; inhibition, % at 8 µM; actives 77% (n = 6,200); AID 504607;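 active = mean inhibition at 8 µM reaching about 37%, which flags the compound as non-specific, limit read from the data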;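 note: p53-null SaOS-2 cells with luciferase driven by a doxycycline-inducible promoter; compound on cells about two nights before reading with doxycycline added after day one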
* marks the source's active call; other numbers are inactive results; . = not tested or not shown.

SMILES	Mdm2-MdmX inh	Shn3 3UTR inh	Jurkat NFkB inh	697 NFkB inh	Gli-Sufu block	Mdm2-MdmX conf	Full FLuc ctr
O=C(Nc1nc2cc3c(cc2s1)OCCO3)c1ccco1	70.7*	53.4	24.5	-99.4	-15.3	68.3*	74.2*
Cc1nc2sc3c(NCc4ccco4)ncnc3c2c2c1COC(C)(C)C2	63.5*	5.8	24.3	7.5	-3.1	45.9*	37.4*
CSCCCc1cn([C@@H](CO)C(=O)NCCCCCCCCCCC(=O)N2CCNCC2)nn1	19.6	19.1	14.6	-10.1	-7.0	.	.
CN1CCN(c2ccc(Nc3ccnc4cc(Cl)ccc34)cc2)CC1	77.5*	20.6	-14.8	8.3	39.3	39.6	50.9*
COc1cccc(NC(=O)CN(C)C(=O)c2cc(-c3cccc(Br)c3)nc3ccccc23)c1	69.8*	7.5	-4.5	6.9	-6.0	35.9	.
O=C(COC(=O)CNS(=O)(=O)/C=C/c1ccccc1)Nc1cccc2ccccc12	-8.8	18.9	-3.0	-13.9	4.4	.	.
O=C(Nc1nc2cc3c(cc2s1)OCCO3)c1ccncc1	-118.5	-51.9	-84.7	-81.4	-86.1	.	.
CCOC(=O)C1=CC[C@H]2c3c(c4ccccc4n3C)C(=O)C1N2Cc1ccccc1	1.4	-2.1	-8.7	0.1	11.7	.	.
COC(=O)C(C)Sc1nc2c(cnn2-c2ccccc2)c(=O)[nH]1 (centres undefined)	9.4	-14.6	3.7	-5.8	2.0	.	.
Cc1ccc(CNC(=O)CNC(=O)c2c(C)nn(C)c2Cl)cc1	11.9	-15.2	1.7	6.6	10.8	.	.
O=C(Nc1ccc(NC(=O)c2ccc(Cl)cc2Cl)cc1)c1cccs1	71.7*	16.5	-16.1	24.1	-3.9	21.6	.
CC1(C)CC2CC(C)(CN2C(=O)COC(=O)c2ccccc2C(F)(F)F)C1 (centres undefined)	12.1	10.1	-13.7	-2.2	19.6	.	.
O=S(=O)(NCc1cccs1)c1ccc(Br)cc1	0.3	3.8	3.5	10.7	2.5	.	.
Cc1ccc(C(=O)NCCN2C3=NC[C@H](Cc4ccc(O)cc4)N3C[C@H]2Cc2ccc(O)cc2)cc1Br	2.5	-15.1	-14.3	-20.5	5.2	.	.
Cc1cccc(Oc2ccc(Cl)cc2N)c1	14.6	-3.1	-23.0	-8.1	-22.3	.	.
Cc1ccc(S(=O)(=O)Nc2ccc(NC(=O)Nc3cccc(C(F)(F)F)c3)cc2)cc1	84.5*	75.2	4.2	-12.3	-0.9	45.6*	77.5*
COc1ccc(NC(=O)CN(C)C(=O)c2cc(-c3ccc(Cl)cc3)nc3ccccc23)cc1	30.2	25.6	8.3	26.8	6.5	.	.
CCn1c(=O)[nH]c2cc(C(=O)Nc3cc(C)cc(C)c3)ccc2c1=O	10.4	1.5	9.4	15.5	15.3	.	.
COc1cc(OC)cc(C(=O)NNC(=O)C2CCC2)c1	.	-23.8	.	.	.	.	.
CCN1CCN(c2ccc(Nc3ccnc4ccccc34)cc2)CC1	86.7*	-24.9	33.1	-3.1	-3.5	84.3*	29.8
COc1ccc(-c2cc(-c3cccs3)c(C#N)c(SCC(=O)NCc3ccco3)n2)cc1	56.1*	2.2	47.7	-90.0	6.6	70.1*	51.5*
Cc1nc(-n2[nH]c3c(c2=O)CCCC3)[nH]c(=O)c1Cc1ccccc1	58.1*	82.7	-14.8	-12.7	45.6	64.2*	30.8
O=C(Cn1cc(S(=O)(=O)N2CCN(c3ccccc3F)CC2)c2ccccc2c1=O)NCCCN1CCCCCC1	30.5	36.5	-7.6	-0.1	12.9	.	.
O=C(Nc1nc(-c2ccccn2)cs1)c1ccc(S(=O)(=O)N2CCCCC2)cc1	88.1*	.	24.3	-26.5	.	89.5*	15.8
CCN1CCN(CC(=O)N2N=C(c3cccs3)CC2c2ccc(C)cc2)C(=O)C1=O (centres undefined)	-41.6	-14.4	-3.4	-3.1	2.8	.	.
SMILES	Mdm2-MdmX inh	Shn3 3UTR inh	Jurkat NFkB inh	697 NFkB inh	Gli-Sufu block	Mdm2-MdmX conf	Full FLuc ctr
Clc1ccc(CN2CCN(c3ncccn3)CC2)cc1	8.3	8.0	-17.6	-0.1	12.1	.	.
CC(C)N(C(=O)Cn1cc(SCC(=O)NCC2CCCO2)c2ccccc21)C(C)C (centres undefined)	7.3	-1.9	-2.2	-1.1	-12.4	.	.
CN(CC(=O)Nc1ccc(Cl)c(C(F)(F)F)c1)C(=O)C1CC(=O)N(CCc2ccccc2)C1 (centres undefined)	51.4*	6.9	3.3	5.7	7.5	42.0*	60.9*
O=C(Nc1cccc(S(=O)(=O)N2CCCCCC2)c1)C1CC(=O)N(c2ccc3c(c2)OCCO3)C1 (centres undefined)	17.9	2.9	1.5	0.4	-4.7	.	.
CCn1cc(C(=O)NCCCOC(C)C)c(=O)c2cc(S(=O)(=O)N3CCCC3)ccc21	1.4	12.1	-5.5	-28.2	-23.4	.	.
COc1ccccc1N=c1oc2cc(O)ccc2cc1C(N)=O	24.3	-17.0	2.1	-37.6	4.2	.	.
O=C(Nc1cccc(S(=O)(=O)NC2=NCCC2)c1)c1cn(-c2ccccc2)nc1-c1ccc(F)cc1	20.6	8.5	-5.6	-10.1	-25.8	.	.
CCOC(=O)Cc1n[nH]c(=O)c2ccccc12	18.1	-2.7	3.5	15.0	-11.2	.	.
COc1ccc(N2C(=O)N3[C@H](c4ccc(Br)cc4)[C@@H]4C(=O)N(C(C)(C)C)C(=O)[C@@H]4[C@]3(Cc3ccccc3)C2=O)cc1	28.6	21.5	-7.2	-1.1	13.1	.	.
CCOC(=O)c1ccc(NC(=O)Cn2ncc(Cl)c(Cl)c2=O)cc1	88.7*	97.8*	26.6	-5.5	0.6	100.2*	51.4*
Cc1cccc(-c2nnc3n2N=C(c2ccccc2)CS3)c1	12.1	-19.1	13.2	-17.7	5.5	.	.
Cc1ccc(C)c2[nH]c(=O)c(CN(CCN3CCCC3)C(=O)Nc3cccc(Cl)c3)cc12	55.4*	17.8	28.8	6.0	-3.6	36.0	38.1*
O=C(NC(=C(Cl)Cl)S(=O)(=O)c1ccc(Cl)cc1)c1ccccc1	61.7*	-16.6	26.4	1.3	-1.2	57.8*	13.1
O=C(NCc1cccnc1)/C(=C/c1ccc(-c2ccc(Cl)cc2)o1)S(=O)(=O)c1ccccc1	81.7*	91.7*	31.2	26.4	4.6	100.2*	51.7*
O=C(Nc1ccc2c(c1)OCO2)c1cc2nc(C3CC3)cc(C(F)(F)F)n2n1	.	-0.1	.	.	-1.7	.	.
Cc1cc(-c2ccccc2)nc2cc(C(=O)N(Cc3ccccc3)Cc3ccccc3)nn12	50.6*	30.2	18.8	-16.1	-0.4	0.6	.
CC(=NCCc1c(C)[nH]c2ccc(OCc3ccccc3)cc12)C1=C(O)CC(c2ccccc2)CC1=O (centres undefined)	28.5	19.5	7.2	-31.9	10.1	.	.
Cc1ccc(Cl)cc1N1CCN(Cc2nc3c(c(=O)[nH]c(=O)n3C)n2CCc2ccccc2)CC1	63.6*	23.1	17.9	5.1	0.8	13.9	.
COc1cc2nc(SCC(=O)NCc3ccco3)n(Cc3ccc(Cl)cc3)c(=O)c2cc1OC	77.7*	36.2	0.5	7.8	14.1	31.7	.
Cc1cccc(C)c1OCC(=O)Nc1cccc(-c2nnc(-c3ccccc3)o2)c1	61.2*	8.3	7.7	-77.3	8.9	19.6	.
